# Measured values reported in the supplement of paper PMC8728848.
# The entries come from a sample that favours the strongest signals as a whole.
# Legend:
# Test in all cases: glycan array binding signal (z-score within array); higher = stronger binding
# Conditions in all cases: glycan notation: IUPAC condensed, linker removed
# [1] = target: Fuc(a1-2)Gal(b1-3)GlcNAc(b1-3)[Fuc(a1-3)[Gal(b1-4)]GlcNAc(b1-6)]Gal(b1-4)Glc
# How it was run: (§1)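 Glycan array data came from 3228 arrays in the Consortium for Functional Glycomics database, and only arrays with an available protein sequence were kept. Glycan names were put into IUPAC-condensed notation, and columns mapping to the same glycan were averaged. The binding signal is a within-array Z-score, averaged across arrays of one protein sequence run at different concentrations or buffers and across linkers. A negative Z-score can be read as non-binding.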
# [2] = target: Fuc(a1-2)Gal(b1-3)[Fuc(a1-4)]GlcNAc(b1-2)Man(a1-3)[Fuc(a1-2)Gal(b1-3)[Fuc(a1-4)]GlcNAc(b1-2)Man(a1-3)]Man(b1-4)GlcNAc(b1-4)GlcNAc
# How it was run: as §1
# [3] = target: Fuc(a1-2)Gal(b1-4)GlcNAc(b1-2)Man(a1-3)[Fuc(a1-2)Gal(b1-4)GlcNAc(b1-2)Man(a1-6)]Man(b1-4)GlcNAc(b1-4)GlcNAc
# How it was run: as §1
# [4] = target: Fuc(a1-2)Gal(b1-4)GlcNAc(b1-2)Man(a1-3)[Fuc(a1-2)Gal(b1-4)GlcNAc(b1-2)Man(a1-6)]Man(b1-4)GlcNAc(b1-4)[Fuc(a1-6)]GlcNAc
# How it was run: as §1
# [5] = target: Fuc(a1-2)Gal(b1-4)GlcNAc(b1-3)[Fuc(a1-3)[Gal(b1-4)]GlcNAc(b1-6)]Gal(b1-4)Glc
# How it was run: as §1
# [6] = target: Fuc(a1-2)Gal(b1-4)GlcNAc(b1-6)GalNAc
# How it was run: as §1
# [7] = target: Fuc(a1-2)Gal6S(b1-3)GlcNAc6S
# How it was run: as §1
# [8] = target: Fuc(a1-2)Gal6S(b1-4)GlcNAc
# How it was run: as §1
# [9] = target: Fuc(a1-2)[Gal(a1-3)]Gal(b1-3)GlcNAc(b1-6)GalNAc
# How it was run: as §1
# [10] = target: Fuc(a1-2)[Gal(a1-3)]Gal(b1-4)GlcNAc(b1-2)Man(a1-3)[Fuc(a1-2)[Gal(a1-3)]Gal(b1-4)GlcNAc(b1-2)Man(a1-6)]Man(b1-4)GlcNAc(b1-4)GlcNAc
# How it was run: as §1
# [11] = target: Fuc(a1-2)[GalNAc(a1-3)]Gal(b1-4)GlcNAc(b1-3)[Fuc(a1-2)[GalNAc(a1-3)]Gal(b1-4)GlcNAc(b1-6)]GalNAc
# How it was run: as §1
# [12] = target: Fuc(a1-3)[Gal(b1-4)]GlcNAc(b1-3)GalNAc
# How it was run: as §1
# [13] = target: Gal(b1-3)GlcNAc(b1-3)Gal(b1-4)GlcNAc(b1-3)Gal(b1-4)GlcNAc(b1-2)[Gal(b1-3)GlcNAc(b1-3)Gal(b1-4)GlcNAc(b1-3)Gal(b1-4)GlcNAc(b1-6)]Man(a1-6)[Gal(b1-3)GlcNAc(b1-3)Gal(b1-4)GlcNAc(b1-3)Gal(b1-4)GlcNAc(b1-2)Man(a1-3)]Man(b1-4)GlcNAc(b1-4)[Fuc(a1-6)]GlcNAc
# How it was run: as §1
# [14] = target: Gal(b1-3)GlcNAc(b1-3)Gal(b1-4)GlcNAc(b1-6)[Gal(b1-3)GlcNAc(b1-3)]Gal(b1-4)Glc
# How it was run: as §1
# [15] = target: Gal(b1-3)GlcNAc(b1-6)GalNAc
# How it was run: as §1
# [16] = target: Gal(b1-3)[Fuc(a1-4)]GlcNAc(b1-2)Man(a1-3)[Gal(b1-3)[Fuc(a1-4)]GlcNAc(b1-2)Man(a1-6)]Man(b1-4)GlcNAc(b1-4)GlcNAc
# How it was run: as §1
# [17] = target: Gal(b1-4)GlcNAc(b1-2)[Gal(b1-4)GlcNAc(b1-6)]Man(a1-6)[GlcNAc(b1-4)][Gal(b1-4)GlcNAc(b1-2)[Gal(b1-4)GlcNAc(b1-4)]Man(a1-3)]Man(b1-4)GlcNAc(b1-4)[Fuc(a1-6)]GlcNAc
# How it was run: as §1
# [18] = target: Gal(b1-4)GlcNAc(b1-3)Gal(b1-4)GlcNAc(b1-3)Gal(b1-4)GlcNAc(b1-3)Gal(b1-4)GlcNAc(b1-2)[Gal(b1-4)GlcNAc(b1-3)Gal(b1-4)GlcNAc(b1-3)Gal(b1-4)GlcNAc(b1-3)Gal(b1-4)GlcNAc(b1-6)]Man(a1-6)[Gal(b1-4)GlcNAc(b1-3)Gal(b1-4)GlcNAc(b1-3)Gal(b1-4)GlcNAc(b1-3)Gal(b1-4)GlcNAc(b1-2)Man(a1-3)]Man(b1-4)GlcNAc(b1-4)[Fuc(a1-6)]GlcNAc
# How it was run: as §1
# [19] = target: Gal(b1-4)GlcNAc(b1-3)Gal(b1-4)[Fuc(a1-3)GlcNAc(b1-6)]Gal(b1-4)Glc
# How it was run: as §1
# [20] = target: Gal(b1-4)GlcNAc(b1-6)Gal(b1-4)GlcNAc(b1-6)GalNAc
# How it was run: as §1
# [21] = target: Gal3S(b1-4)[Fuc(a1-3)]Glc6S
# How it was run: as §1
# [22] = target: Gal3S(b1-4)[Fuc(a1-3)]GlcNAc
# How it was run: as §1
# [23] = target: GalNAc(b1-4)GlcNAc
# How it was run: as §1
# [24] = target: GalNAc4S6S(b1-4)GlcNAc
# How it was run: as §1
# [25] = target: Glc(a1-4)Glc
# How it was run: as §1
# [26] = target: Glc(a1-6)Glc(a1-6)Glc
# How it was run: as §1
binder,measurement,setting,value
GST Gap3 (Streptococcus parasanguinis) (protein) MTKQLISEIYWNEIRKGENYLYGSQIKFQEDLVNFYNPQLASGKPIVTFKSRTNYQGDRHSPDLPILIQGNRYLLEYQIDAVPANSFFLQLDFFNRQAEQIESIVLRNSGESFIFPKDTFTYTLTLMSAGCQSVTYQKFMIYDINDEEKKNHIVENRYLRELLPKDLDLVKNLIEYI,glycan array binding signal (z-score),[1],-0.027
same,glycan array binding signal (z-score),[2],2.3
same,glycan array binding signal (z-score),[3],3.16
same,glycan array binding signal (z-score),[4],-0.105
same,glycan array binding signal (z-score),[5],-0.573
same,glycan array binding signal (z-score),[6],-0.108
same,glycan array binding signal (z-score),[7],2.06
same,glycan array binding signal (z-score),[8],-0.073
same,glycan array binding signal (z-score),[9],-0.112
same,glycan array binding signal (z-score),[10],0.383
same,glycan array binding signal (z-score),[11],-0.377
same,glycan array binding signal (z-score),[12],0.287
same,glycan array binding signal (z-score),[13],4.03
same,glycan array binding signal (z-score),[14],0.052
same,glycan array binding signal (z-score),[15],0.002
same,glycan array binding signal (z-score),[16],3.61
same,glycan array binding signal (z-score),[17],0.228
same,glycan array binding signal (z-score),[18],2.32
same,glycan array binding signal (z-score),[19],-0.093
same,glycan array binding signal (z-score),[20],-0.125
same,glycan array binding signal (z-score),[21],1.61
same,glycan array binding signal (z-score),[22],-0.723
same,glycan array binding signal (z-score),[23],0.123
same,glycan array binding signal (z-score),[24],-0.267
same,glycan array binding signal (z-score),[25],3.14
same,glycan array binding signal (z-score),[26],0.005
